Results as given in PubChem BioAssay (NCATS).
Inconclusive results are not listed. Calls of active or inactive are those of the source. Unless noted, the call rests on the fitted dose curve; in most records, active means well fitted curve in the direction sought with a large enough effect; inconclusive means small, poorly fitted or top-dose-only effect, or another doubt; inactive means no such curve, though single readings can be large; an effect the other way counts as inactive or inconclusive.

What was measured:
[1] = qHTS profiling of the MIPE4 collection as inhibitors of Plasmodium falciparum (3D7) proliferation (AID 743344; call rule not given here;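 further: scaled between DMSO vehicle wells and 0.29 µM artemisinin as full inhibition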); conditions: P. falciparum 3D7 in erythrocytes, SYBR Green DNA fluorescence, 72 h; at 28.5 µM unless noted
How it was run: (§1)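 Parasite DNA was quantified by SYBR Green I fluorescence (ex 485, em 535 nm) after overnight lysis in saponin/Triton buffer at room temperature. Cultures at 0.3% parasitemia and 2.5% hematocrit were first exposed to compound for 72 h at 37 C; signals were normalised to artemisinin (0.29 uM) and vehicle wells.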

[2] = qHTS profiling of the MIPE4 collection as inhibitors of Plasmodium falciparum (DD2) proliferation (AID 743345; call rule not given here); conditions: P. falciparum Dd2 in erythrocytes, SYBR Green DNA, 72 h; at 28.5 µM unless noted
How it was run: as §1

[3] = qHTS profiling of the MIPE4 collection as inhibitors of Plasmodium falciparum (DD2) proliferation (Rep 2) (AID 743346; call rule not given here); conditions: P. falciparum Dd2 in erythrocytes, SYBR Green DNA, 72 h; at 28.5 µM unless noted
How it was run: as §1

[4] = qHTS profiling of the MIPE4 collection as inhibitors of Plasmodium falciparum (HB3) proliferation (AID 743347; call rule not given here;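 further: plate controls were DMSO vehicle wells for no effect and artemisinin wells for full effect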); conditions: P. falciparum HB3 in erythrocytes, SYBR Green DNA, 72 h; at 28.5 µM unless noted
How it was run: as §1

[5] = High-throughput drug toxicity screening in the BPDCN cell line Gen2.2 (AID 1224824; call rule not given here;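 further: cells exposed to compounds for 48 h before reading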); conditions: Gen2.2 BPDCN cells; at 45.8 µM (top of the series) unless noted
How it was run: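 Seed 500 exponentially growing Gen2.2 cells/well; add compounds by pin tool; incubate 48 h, 37 °C, 5% CO2; add CellTiter-Glo, 15 min RT; read luminescence. % activity vs DMSO (100%) and bortezomib (0%).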

[6] = qHTS assay for measurement of the activity of small molecule inhibitors on Zika virus induced Caspase-3 activity in human iPSC derived neural progenitor cells (hNPCs) (AID 1224857); further: % of control where 0% means no effect; nearly all actives have a fitted effect of over 65% in size
How it was run: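 After overnight (16–20 h) culture at 350 cells/well, hNPCs get compound, then ZIKV 2 FFU/cell one hour later. Six hours on, Caspase-Glo 3/7 is added and luminescence measured.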

[7] = qHTS assay for measurement of the activity of small molecule inhibitors on Zika virus induced Caspase-3 activity in human astrocytoma cells (AID 1224859);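 further: plate controls were ZIKV-infected untreated cells for no effect and uninfected cells for full effect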
How it was run: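 Inhibition of Zika-induced caspase-3/7 activity: SNB-19 cells, 1 h compound pretreatment, ZIKV 2 FFU/cell for 6 h at 37 C, Caspase-Glo luminescence read-out.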

[8] = qHTS Screen of the MIPE 4.0 Collection Against Ewings Sarcoma (RDES) (AID 1259252); further: nearly all actives have a fitted effect of over 35% in size; further: potency means the concentration at half of the fitted maximal effect
How it was run: (§2)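 Compound titrations go onto adherent log-phase cells 4 h after seeding, incubate 48 h at 37C, then CellTiter-Glo luminescence reports viability relative to DMSO and cell-free controls.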

[9] = qHTS Screen of the MIPE 4.0 Collection Against Ewings Sarcoma (TC71) (AID 1259253); further: nearly all actives have a fitted effect of over 40% in size; further: potency means the concentration at half of the fitted maximal effect
How it was run: as §2

[10] = qHTS Screen of the MIPE 4.0 Collection Against Ewings Sarcoma (EW8) (AID 1259255); further: nearly all actives have a fitted effect of over 35% in size; further: potency means the concentration at half of the fitted maximal effect;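 on viability: 100% = DMSO-treated cells and 0% = medium-only wells without cells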
How it was run: as §2

[11] = qHTS Screen of the MIPE 4.0 Collection Against Ewings Sarcoma (TC32) (AID 1259256); further: nearly all actives have a fitted effect of over 45% in size; further: potency means the concentration at half of the fitted maximal effect
How it was run: as §2

[12] = High-throughput drug toxicity screening in the BPDCN cell line Cal-1 (AID 1224825; call rule not given here); conditions: Cal-1 BPDCN cell viability, qHTS; at 45.8 µM (top of the series) unless noted
How it was run: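 Viability of the BPDCN line Cal-1 is measured as ATP-based luminescence (CellTiter-Glo) following 48 h incubation with compounds. Percent activity uses DMSO-treated wells as 100% and 9.2 uM bortezomib as 0%.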

[13] = qHTS assay to identify small molecule inhibitors of chordoma cells - UCH-1 (AID 1259355); further: potency means the concentration at half of the fitted maximal effect; nearly all actives have a fitted effect of over 55% in size
How it was run: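 A 48hr growth-inhibition format: each drug tested at 15 concentrations together with added auranofin, camptothecin, doxorubicin, rubitecan and topotecan, with cell viability quantified as CellTiter-Glo luminescence.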

[14] = qHTS assay to identify small molecule inhibitors of chordoma cells - UCH-2 (AID 1259356); further: on the % scale 0 is the no-effect control and ±100 the full control effect
[15] = qHTS profiling for inhibitors of Plasmodium falciparum (3D7) proliferation (AID 743322);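 further: infected erythrocytes exposed to compound for 72 h before lysis; 100% = DMSO vehicle wells and 0% = 0.29 µM artemisinin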; conditions: P. falciparum 3D7 proliferation; at 28.7 µM (top of the series)
How it was run: as §1

[16] = qHTS profiling for inhibitors of Plasmodium falciparum (DD2) proliferation (AID 743323; call rule not given here); conditions: lower = more inhibition; at 28.7 µM (top of the series)
How it was run: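 Parasite DNA quantified by SYBR Green fluorescence (ex 485, em 535 nm) after saponin/Triton lysis and overnight dark incubation. Cultures: 0.3% parasitemia, 2.5% hematocrit, 72 h, 37 C; data scaled between DMSO and 0.29 uM artemisinin.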

[17] = qHTS profiling for inhibitors of Plasmodium falciparum (HB3) proliferation (AID 743324); conditions: Plasmodium falciparum HB3 blood-stage proliferation; at 28.7 µM (top of the series);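 further: 100% = DMSO vehicle wells and 0% = artemisinin-treated control wells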
How it was run: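 SYBR Green fluorescence (485 ex/535 em) of lysed cultures, incubated overnight at room temperature in the dark, quantifies parasite DNA. Infected erythrocytes at 0.3% parasitemia and 2.5% hematocrit were exposed 72 h; values normalized to DMSO and 0.29 uM artemisinin controls.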

[18] = Identifying Small Molecule Inhibitors of Pancreatic Cancer Stem Cells (SN12C, Adherent) (AID 1259358);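 further: potency means the concentration at half of the fitted maximal effect; cell survival measured after 48 h of compound exposure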
How it was run: (§3)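 Viability is scored by CellTiter-Glo luminescence 48 h after dosing, expressed as percent activity against vehicle and no-cell references. Spheroid formats rely on cells cultured 14 days in stem cell media beforehand.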

[19] = Identifying Small Molecule Inhibitors of Pancreatic Cancer Stem Cells (A2780, Spheroid) (AID 1259357); conditions: Potency: A2780 spheroid viability; further: potency means the concentration at half of the fitted maximal effect;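 further: spheroids pre-formed over 14 days in stem cell medium on hydrogel; compound exposure lasted 48 h before the ATP luminescence read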
How it was run: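 Spheroids grown 14 days in stem cell media on hydrogel-coated nonadherent plates; 2D lines seeded directly. Compounds added after 4 h attachment, 48 h at 37C, 5% CO2; CellTiter-Glo luminescence normalized to DMSO (no inhibition) and no-cell wells (full inhibition).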

[20] = Identifying Small Molecule Inhibitors of Pancreatic Cancer Stem Cells (Panc1, Spheroid) (AID 1259359);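 further: potency means the concentration at half of the fitted maximal effect; compound exposure lasted 48 h before reading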
How it was run: as §3

| SMILES | parasite growth, % of DMSO control [1] [%] | parasite growth remaining, % of DMSO control (lower = more inhibition) [2] [%] | parasite growth, % of control (lower = inhibition) [3] [%] | growth, % of control [4] [%] | cell viability, % of control (lower = more cytotoxic) [5] [%] | Potency [6] | Potency [7] | Potency [8] | Potency [9] | Potency [10] | Potency [11] | viability (% of control) [12] [%] | Potency [13] | outcome [14] | remaining parasite growth % (stronger effect = lower value) [15] [%] | activity, percent of control [16] [%] | remaining proliferation (% of control), lower = more inhibition [17] [%] | Potency [18] | Potency [19] | Potency [20] |
| --- | --- | --- | --- | --- | --- | --- | --- | --- | --- | --- | --- | --- | --- | --- | --- | --- | --- | --- | --- | --- |
| O=C(Nc1ncc(-c2cc(C(F)F)nn2-c2c(Cl)cccc2Cl)s1)C1CC1 | 10.3 | 26.5 | 31.4 | 19.5 | 23.6 | inactive | inactive | 418 nM (active) | 743 nM (active) | 469 nM (active) | 469 nM (active) | – | – | – | – | – | – | – | – | – |
| Nc1ncnc2c1c(-c1cnc3[nH]ccc3c1)nn2C1CCCC1 | 6.52 | – | 8.28 | 2.85 | 7.53 | – | – | 469 nM (active) | 662 nM (active) | 2090 nM (active) | 1050 nM (active) | – | – | – | – | – | – | – | – | – |
| COC(=O)C[C@](O)(CCCC(C)(C)O)C(=O)O[C@@H]1C(OC)=C[C@]23CCCN2CCc2cc4c(cc2[C@H]13)OCO4 | – | – | – | – | – | inactive | inactive | inactive | inactive | inactive | inactive | 134 | 199 nM (active) | inactive | – | – | – | – | – | – |
| COc1cc2ncn(-c3cc(OCc4ccccc4C(F)(F)F)c(C(N)=O)s3)c2cc1OC | 41.3 | 65 | 44.3 | 35.9 | 43.1 | inactive | – | 4180 nM (active) | 1480 nM (active) | 1320 nM (active) | 1320 nM (active) | – | – | – | 18.7 | 43.8 | 13 | 1050 nM (active) | – | – |
| C[C@@]12O[C@@H](C[C@]1(O)CO)n1c3ccccc3c3c4c(c5c6ccccc6n2c5c31)CNC4=O | 6.66 | 6.07 | 28.1 | 9.72 | – | inactive | inactive | 1180 nM (active) | 590 nM (active) | 296 nM (active) | 332 nM (active) | 5.8 | – | – | -0.0626 | 0.326 | 0.698 | – | 23500 nM (active) | – |
| COc1cc2c(Oc3ccc(-c4cnc(Nc5ccc(F)cc5)n(C)c4=O)cc3F)ccnc2cc1OCCCN1CCOCC1 | 6.28 | 6.26 | 17 | 9.39 | – | inactive | inactive | 20900 nM (active) | 20900 nM (active) | 18700 nM (active) | 11800 nM (active) | 0.783 | – | – | -2.59 | -0.143 | -1.33 | 5900 nM (active) | – | 11800 nM (active) |
| CC[C@@H]1C(=O)N(C)c2cnc(Nc3ccc(C(=O)NC4CCN(C)CC4)cc3OC)nc2N1C1CCCC1 | 4.91 | 6.75 | 17.2 | 6.34 | – | inactive | inactive | 66.2 nM (active) | 74.3 nM (active) | 37.2 nM (active) | 46.9 nM (active) | 2.57 | – | – | 0.0061 | 0.0959 | -0.331 | – | inactive | 8.3 nM (active) |
